Measurements: PubChem BioAssay AID1159580 (chemical genetic matrix, 2015)
Several values for one entry are separate records, joined by “and”; a condition that tells them apart may be missing. Equal entries are not always repeated. The whole screen tested about 5,500 compounds, of which about 2,000 (36%) were called active. Roughly 18% stayed inconclusive and do not appear here. No stated cut-off is given here; in the data, active means normalized growth mostly below about 0.91 (no sharp cut-off); inconclusive means no clear call, values can overlap the other calls; inactive means mostly above about 0.92. The list shows a part of the results.

Assay: chemical genetic growth profiling, strain panel (AID 1159580);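 further: tested at 20 µM; growth read once vehicle control cultures reached saturation at 30 °C; 1 = growth at the plate median or of vehicle wells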
Conditions: S. cerevisiae deletion strains, growth OD

Measured: normalized growth

Nc1ccccc1C(=O)CC(N)C(=O)O (stereo not drawn)
inactive: locus YAL021C, strain ccr4, stronger effect = lower value 1.01 | locus YAL026C, strain drs2, stronger effect = lower value 1.01 | locus YAL030W, strain snc1, stronger effect = lower value 0.992 | locus YBL061C, strain skt5, stronger effect = lower value 1 | locus YBR009C, strain hhf1, stronger effect = lower value 1.01 | locus YBR021W, strain FUR4, stronger effect = lower value 1.06 | locus YBR023C, strain chs3, stronger effect = lower value 1 | locus YBR171W, strain sec66, stronger effect = lower value 0.99 | locus YBR229C, strain ROT2, stronger effect = lower value 1.01 | locus YBR231C, strain swc5, stronger effect = lower value 0.97 | locus YBR279W, strain paf1, stronger effect = lower value 1.01 | locus YCL011C, strain gbp2, stronger effect = lower value 1.01 | locus YCL016C, strain dcc1, stronger effect = lower value 1 | locus YCL029C, strain bik1, stronger effect = lower value 0.968 | locus YCL069W, strain vba3, stronger effect = lower value 1.01 | locus YCR088W, strain abp1, stronger effect = lower value 0.989 | locus YDL005C, strain med2, stronger effect = lower value 0.989 | locus YDL035C, strain GPR1, stronger effect = lower value 1.01 | locus YDL040C, strain nat1, stronger effect = lower value 0.989 | locus YDL074C, strain BRE1, stronger effect = lower value 0.968 | locus YDL101C, strain DUN1, stronger effect = lower value 0.995 | locus YDL134C, strain PPH21, stronger effect = lower value 1.07 | locus YDL185W, strain tfp1, stronger effect = lower value 0.947 | locus YDL192W, strain arf1, stronger effect = lower value 0.984 | locus YDR001C, strain nth1, stronger effect = lower value 0.99 | locus YDR069C, strain doa4, stronger effect = lower value 0.984 | locus YDR101C, strain arx1, stronger effect = lower value 0.956 | locus YDR137W, strain rgp1, stronger effect = lower value 0.998 | locus YDR150W, strain NUM1, stronger effect = lower value 0.997 | locus YDR159W, strain sac3, stronger effect = lower value 0.981 | locus YDR162C, strain NBP2, stronger effect = lower value 1.01 | locus YDR195W, strain ref2 0.94 | locus YDR297W, strain sur2, stronger effect = lower value 0.994 | locus YDR318W, strain mcm21, stronger effect = lower value 1.01 | locus YDR334W, strain swr1, stronger effect = lower value 0.99 | locus YDR335W, strain msn5, stronger effect = lower value 1 | locus YDR388W, stronger effect = lower value 0.994 | locus YDR392W, strain spt3, stronger effect = lower value 0.907 | locus YDR502C, strain sam2, stronger effect = lower value 1 | locus YEL003W, strain gim4, stronger effect = lower value 1.01 | locus YEL037C, strain rad23, stronger effect = lower value 1 | locus YEL061C, strain CIN8 (second series), stronger effect = lower value 0.992 | locus YEL061C, strain CIN8, stronger effect = lower value 1 | locus YER015W, strain faa2, stronger effect = lower value 1.01 | locus YER016W, strain bim1, stronger effect = lower value 0.996 | locus YER110C, stronger effect = lower value 0.975 | locus YER111C, strain swi4, stronger effect = lower value 0.998 | locus YER155C, strain BEM2 (second series), stronger effect = lower value 0.939 | locus YER155C, strain BEM2, stronger effect = lower value 0.997 | locus YER167W, strain BCK2, stronger effect = lower value 1.01 | locus YFR010W, strain ubp6, stronger effect = lower value 1.01 | locus YGL078C, strain dbp3, stronger effect = lower value 0.989 | locus YGL086W, strain mad1, stronger effect = lower value 0.954 | locus YGL167C, strain pmr1, stronger effect = lower value 0.997 | locus YGL173C, strain kem1, stronger effect = lower value 1 | locus YGL227W, strain vid30, stronger effect = lower value 0.996 | locus YGL240W, strain doc1, stronger effect = lower value 0.941 | locus YGL248W, strain PDE1, stronger effect = lower value 1.01 | locus YGL253W, strain hxk2, stronger effect = lower value 1.03 | locus YGR078C, strain PAC10, stronger effect = lower value 0.998 | locus YGR135W, strain pre9, stronger effect = lower value 1 | locus YGR229C, strain SMI1, stronger effect = lower value 1.01 | locus YGR252W, strain gcn5, stronger effect = lower value 1.17 | locus YHR013C, strain ard1, stronger effect = lower value 0.998 | locus YHR027C, strain rpn1, stronger effect = lower value 0.984 | locus YHR030C, strain SLT2, stronger effect = lower value 0.989 and 1.03 | locus YHR079C, strain IRE1 (second series), stronger effect = lower value 0.992 | locus YHR079C, strain IRE1, stronger effect = lower value 1.05 | locus YHR094C, strain hxt1, stronger effect = lower value 0.995 | locus YHR129C, strain ARP1, stronger effect = lower value 1.01 | locus YHR142W, strain chs7, stronger effect = lower value 0.995 | locus YHR200W, strain rpn10, stronger effect = lower value 0.995 | locus YIL066C, strain RNR3, stronger effect = lower value 1 | locus YIL073C, strain SPO22, stronger effect = lower value 0.986 | locus YIL125W, strain kgd1, stronger effect = lower value 0.993 | locus YIR030C, strain dcg1, stronger effect = lower value 0.997 | locus YJL092W, strain hpr5, stronger effect = lower value 1.01 | locus YJL095W, strain BCK1 (second series), stronger effect = lower value 0.993 | locus YJL095W, strain BCK1, stronger effect = lower value 0.998 and 1.02 | locus YJL115W, strain asf1, stronger effect = lower value 0.985 | locus YJL129C, strain trk1, stronger effect = lower value 1.03 | locus YJL134W, strain LCB3, stronger effect = lower value 0.991 | locus YJL154C, strain vps35, stronger effect = lower value 0.991 | locus YJL164C, strain tpk1, stronger effect = lower value 1.03 | locus YJL166W, strain qcr8, stronger effect = lower value 0.991 | locus YJL168C, strain set2, stronger effect = lower value 0.985 | locus YJL187C, strain SWE1 (second series), stronger effect = lower value 0.992 | locus YJL187C, strain SWE1, stronger effect = lower value 1.02 | locus YJR043C, strain POL32, stronger effect = lower value 1.01 | locus YJR066W, strain TOR1, stronger effect = lower value 0.952 | locus YJR075W, strain HOC1, stronger effect = lower value 0.995 | locus YKL009W, strain mrt4, stronger effect = lower value 0.964 | locus YKL068W, stronger effect = lower value 0.975 | locus YKL085W, strain MDH1 (second series), stronger effect = lower value 0.983 | locus YKL085W, strain MDH1, stronger effect = lower value 0.983 | locus YKL160W, strain elf1, stronger effect = lower value 1.02 | locus YKL190W, strain CNB1, stronger effect = lower value 1.01 | locus YKR001C, strain vps1, stronger effect = lower value 0.959 | locus YKR026C, strain gcn3, stronger effect = lower value 0.992 | locus YKR091W, strain srl3, stronger effect = lower value 0.991 | locus YLL001W, strain dnm1, stronger effect = lower value 1 | locus YLL026W, stronger effect = lower value 0.994 | locus YLL041C, strain sdh2, stronger effect = lower value 0.998 | locus YLR027C, strain aat2, stronger effect = lower value 1.01 | locus YLR039C, strain RIC1, stronger effect = lower value 0.91 | locus YLR058C, strain SHM2, stronger effect = lower value 1.01 | locus YLR102C, strain apc9, stronger effect = lower value 0.984 | locus YLR113W, strain HOG1, stronger effect = lower value 1.02 | locus YLR221C, strain rsa3, stronger effect = lower value 0.987 | locus YLR258W, strain gsy2, stronger effect = lower value 1.01 | locus YLR262C, strain YPT6 (second series), stronger effect = lower value 1 | locus YLR262C, strain YPT6, stronger effect = lower value 0.896 | locus YLR268W, strain sec22, stronger effect = lower value 0.957 | locus YLR320W, strain mms22, stronger effect = lower value 0.983 | locus YLR330W, strain CHS5, stronger effect = lower value 0.989 | locus YLR342W, strain FKS1 (second series), stronger effect = lower value 1.02 | locus YLR342W, strain FKS1, stronger effect = lower value 0.992 | locus YLR357W, strain rsc2, stronger effect = lower value 0.984 | locus YLR370C, strain arc18, stronger effect = lower value 0.992 | locus YLR371W, strain rom2, stronger effect = lower value 0.984 | locus YLR384C, strain iki3, stronger effect = lower value 0.972 | locus YLR418C, strain cdc73, stronger effect = lower value 1.06 | locus YML016C, strain PPZ1, stronger effect = lower value 0.989 | locus YML032C, strain rad52, stronger effect = lower value 1.02 | locus YML120C, strain ndi1, stronger effect = lower value 1 | locus YML124C, strain tub3, stronger effect = lower value 0.994 | locus YMR058W, strain fet3, stronger effect = lower value 1 | locus YMR078C, strain ctf18, stronger effect = lower value 0.98 | locus YMR125W, strain sto1, stronger effect = lower value 1.02 | locus YMR129W, stronger effect = lower value 1 | locus YMR205C, strain PFK2, stronger effect = lower value 1.02 | locus YMR223W, strain ubp8, stronger effect = lower value 0.995 | locus YMR231W, strain pep5, stronger effect = lower value 0.996 | locus YMR263W, strain SAP30, stronger effect = lower value 0.995 | locus YMR307W, strain GAS1, stronger effect = lower value 1.16 | locus YNL067W, strain RPL9B, stronger effect = lower value 0.998 | locus YNL071W, strain lat1, stronger effect = lower value 1 | locus YNL153C, strain GIM3, stronger effect = lower value 0.988 | locus YNL183C, strain NPR1, stronger effect = lower value 0.965 | locus YNL209W, strain ssb2, stronger effect = lower value 1 | locus YNL233W, strain BNI4, stronger effect = lower value 0.993 | locus YNL248C, strain rpa49, stronger effect = lower value 0.914 | locus YNL250W, strain rad50, stronger effect = lower value 0.935 | locus YNL271C, strain bni1, stronger effect = lower value 0.984 | locus YNL298W, strain CLA4, stronger effect = lower value 0.991 | locus YNL307C, strain MCK1, stronger effect = lower value 0.982 | locus YNL322C, strain KRE1 (second series), stronger effect = lower value 1 | locus YNR049C, strain mso1, stronger effect = lower value 1.02 | locus YNR052C, strain pop2, stronger effect = lower value 1.02 | locus YOL006C, strain TOP1, stronger effect = lower value 0.831 | locus YOL012C, strain htz1 0.879 | locus YOL147C, strain pex11, stronger effect = lower value 0.991 | locus YOR001W, strain rrp6, stronger effect = lower value 0.972 | locus YOR061W, strain CKA2, stronger effect = lower value 0.992 | locus YOR069W, strain VPS5, stronger effect = lower value 0.993 | locus YOR070C, strain gyp1, stronger effect = lower value 1 | locus YOR080W, strain dia2, stronger effect = lower value 1 | locus YOR083W, strain WHI5, stronger effect = lower value 1.02 | locus YOR106W, strain vam3, stronger effect = lower value 1.02 | locus YOR136W, strain idh2, stronger effect = lower value 0.972 | locus YOR144C, strain elg1, stronger effect = lower value 0.996 | locus YOR184W, strain ser1, stronger effect = lower value 0.978 | locus YOR231W, strain MKK1, stronger effect = lower value 1.04 | locus YOR265W, strain rbl2, stronger effect = lower value 1 | locus YOR270C, strain vph1, stronger effect = lower value 1.04 | locus YOR290C, strain snf2, stronger effect = lower value 0.994 | locus YOR316C, strain cot1, stronger effect = lower value 0.994 | locus YPL051W, strain arl3, stronger effect = lower value 1 | locus YPL078C, strain atp4, stronger effect = lower value 1.01 | locus YPL106C, strain sse1, stronger effect = lower value 0.966 | locus YPL240C, strain hsp82, stronger effect = lower value 0.992 | locus YPL241C, strain CIN2, stronger effect = lower value 1.01 | locus YPL256C, strain CLN2, stronger effect = lower value 1.04 | locus YPR119W, strain clb2, stronger effect = lower value 0.985 | locus YPR141C, strain kar3, stronger effect = lower value 0.992 | locus YPR163C, strain tif3, stronger effect = lower value 0.986 | locus YPR167C, strain met16, stronger effect = lower value 0.996 | strain wtn01, stronger effect = lower value 0.94
